Screens (PubChem BioAssay)
RGS4-Gao reg = modulates binding of RGS4 to human Galphao; P09471; Multiplexed bead flow cytometry; actives lie on both sides; binding response (% of control), % at 10 µM; 220,000 tested, 0.33% active; AID 1415; in the data active means binding response below about 49% or above about 150%; inactive means in between;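 further: fluorescent Galphao activated with aluminum fluoride binding bead-coupled RGS4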
Target sequence (P09471 whole entry, looked up): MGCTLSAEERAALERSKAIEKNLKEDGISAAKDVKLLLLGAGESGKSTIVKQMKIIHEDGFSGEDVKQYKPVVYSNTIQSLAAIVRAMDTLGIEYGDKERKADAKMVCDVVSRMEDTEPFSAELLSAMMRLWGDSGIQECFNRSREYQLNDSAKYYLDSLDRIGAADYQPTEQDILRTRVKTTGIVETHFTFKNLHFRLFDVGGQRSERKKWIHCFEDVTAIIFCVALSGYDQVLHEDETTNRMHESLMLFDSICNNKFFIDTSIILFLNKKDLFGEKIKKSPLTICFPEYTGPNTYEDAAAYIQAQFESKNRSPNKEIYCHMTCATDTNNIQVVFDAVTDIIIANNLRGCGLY
Avidin fluor = compound fluoresces at 488/530 nm on avidin beads; compound fluorescence 488/530 nm, flow cytometry; hits give high values; fluorescence (KMESF) at 10 µM; 220,000 tested, 0.38% active; in the data active means fluorescence above about 47
RGS16-Gao HTS = RGS16-Galphao interaction regulator (human); binding response (% of control), % at 10 µM; O15492+P09471; 220,000 tested, 0.38% active; bead-based flow cytometry RGS16-Galphao binding, fluorescence; actives lie on both sides;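 further: Galphao activated by GDP with aluminum fluoride before binding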
Target sequence (O15492 whole entry, looked up): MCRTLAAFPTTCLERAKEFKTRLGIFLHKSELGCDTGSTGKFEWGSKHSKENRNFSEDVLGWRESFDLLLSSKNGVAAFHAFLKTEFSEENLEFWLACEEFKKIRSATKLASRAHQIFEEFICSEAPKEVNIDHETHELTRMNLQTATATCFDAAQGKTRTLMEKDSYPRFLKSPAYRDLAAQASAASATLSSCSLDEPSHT
Target sequence (P09471 whole entry, looked up): as the sequence (P09471 whole entry, looked up) above
RGS8-Gao = human RGS8-Galphao interaction regulation; 220,000 tested, 0.34% active; multiplexed bead flow cytometry, RGS8-Galphao binding; actives lie on both sides; AID 1423; P09471; response (percent of control binding), % at 10 µM; in the data active means response below about 60% or above about 140%; inactive means in between;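 further: Galphao activated as the GDP aluminium fluoride complex binding bead-coupled RGS8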
RGS7-Gao reg = regulators of human RGS7-Galphao interaction; AID 1439; Multiplexed bead flow cytometry, RGS7-Galphao binding; actives lie on both sides; P09471; binding response (% of control), % at 10 µM; 220,000 tested, 0.35% active; in the data active means binding response below about 49% or above about 150%; inconclusive means no clear call, values can overlap the other calls; inactive means in between;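 further: fluorescent Galphao held in activated GDP-AlF4 state binding bead-coupled RGS7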
GSH fluor = GSH bead compound fluorescence profile; GSH beads flow cytometry, compound fluorescence 488/530 nm; hits give high values; fluorescence (KMESF) at 10 µM; 190,000 tested, 0.25% active; AID 1776; in the data active means fluorescence above about 89;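 further: glutathione beads carrying GST-tagged Bcl family fusion proteins plus one bare bead set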
RGS4-Gao HTS = regulators of human RGS4-Galphao interaction; shares compounds with RGS16-Gao HTS; multiplexed bead flow cytometry, RGS–Galpha-o binding; RGS4–Galpha-o binding response, % at 10 µM; 1,600 tested, 99% active; AID 1504;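 further: fluorescently labeled Galpha-o bound to GDP with aluminium fluoride binding biotinylated RGS beads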
Avidin counter = counter-screen: compounds disrupting biotin binding to avidin beads. shares compounds with RGS16-Gao HTS. streptavidin beads, fluorescein-biotin binding, flow cytometry. inhibition, % at 10 µM. 1,700 tested, under 10 active. AID 1783;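 active means inhibition above 50%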;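 further: median green fluorescence of gated singlet beads compared with DMSO control wells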
RGS8-Gao single = RGS8-Galphao interaction regulation, single point confirmation | shares compounds with RGS16-Gao HTS | bead-based flow cytometry RGS8-Galphao binding, fluorescence; actives lie on both sides | 1,700 tested, 3% active | AID 1836 | binding response (% of control), % at 10 µM; in the data active means binding response below about 72% or above about 130%; inactive means in between;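 further: Galphao activated as GDP AlF4 complex before binding bead RGS8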
RGS7-Gao single = confirmation of regulators of human RGS7-Galphao interaction; AID 1837; 1,700 tested, 7.8% active; bead-based flow cytometry RGS7-Galphao binding; actives lie on both sides; shares compounds with RGS16-Gao HTS; response (percent of control binding), % at 10 µM; in the data active means response below about 75% or above about 130%; inactive means in between;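 further: fluorescent Galphao activated with GDP and aluminum fluoride binding bead-coupled RGS7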
RGS16-Gao conf = confirmation of regulators of human RGS16-Galphao interaction; shares compounds with RGS16-Gao HTS; bead-based flow cytometry, RGS16-Galphao binding; actives lie on both sides; response (% of control binding), % at 10 µM; 1,700 tested, 4% active; in the data active means response below about 74% or above about 130%; inactive means in between;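 further: Galphao activated as the GDP aluminium fluoride complex binding bead-coupled RGS16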
RGS4-Gao single = RGS4-Galphao interaction regulation, single point confirmation | AID 1840 | 1,700 tested, 4% active | shares compounds with RGS16-Gao HTS | RGS4-Galphao binding, multiplexed bead flow cytometry; actives lie on both sides | binding response (% of control), % at 10 µM; in the data active means binding response below about 74% or above about 130%; inactive means in between
RGS19-Gao conf = RGS19-Galphao interaction regulation, single point confirmation | AID 1841 | 1,700 tested, 5% active | bead-based flow cytometry RGS19-Galphao binding; actives lie on both sides | response (percent of control binding), % at 10 µM | shares compounds with RGS16-Gao HTS; in the data active means response below about 50% or above about 160%; inactive means in between
Each line names hits and unclear results; the compound was inactive in the other large screens (follow-up assays come after a bar, where shown); [ ] = another dose, or the depositor's remark. Hits are enriched below; roughly 1.2% of the tested compounds scored in any of these assays. Unless noted, how the calls were made is not given here.

O=C(NCc1csc(-c2cccs2)n1)c1ccsc1	RGS7-Gao reg inconclusive (no result: GSH fluor)
CCCOC(=O)c1ccc(OC(=O)c2ccco2)cc1	RGS4-Gao reg 175.7[activator] | Avidin counter inactive | RGS8-Gao single inactive | RGS7-Gao single inactive | RGS16-Gao conf inactive | RGS4-Gao single inactive | RGS19-Gao conf inactive
O=S(=O)(Nc1ccc(-c2nc3cccnc3s2)cc1)c1ccccc1F	RGS7-Gao reg inconclusive (no result: GSH fluor)
COc1ccc(S(=O)(=O)N2CCN(CCC(=O)Nc3ccccc3F)CC2)cc1	none (no result: RGS4-Gao reg, Avidin fluor, RGS16-Gao HTS, RGS8-Gao, RGS7-Gao reg) | Avidin counter inactive | RGS8-Gao single inactive | RGS7-Gao single inactive | RGS16-Gao conf inactive | RGS4-Gao single inactive | RGS19-Gao conf inactive
CCN(CC)CCNC(=O)c1ccccn1	none
CC1=NN(C(=O)CSCc2ccccc2)C(O)(c2ccc(Cl)cc2)C1 (stereo unspecified)	RGS8-Gao 59, RGS7-Gao reg 49 | RGS4-Gao HTS 57 | Avidin counter inactive | RGS8-Gao single inactive | RGS7-Gao single inactive | RGS16-Gao conf inactive | RGS4-Gao single inactive | RGS19-Gao conf inactive
CCN(CC)CC(C)CNC(=O)CC(C(=O)N1CCc2ccccc21)n1ccnc1 (stereo unspecified)	none
O=C(COC(=O)c1ccc2[nH]c3c(c2c1)CCCC3)Nc1ccccc1Cl	none
CCCCC(=O)OCC(=O)c1[nH]c(C)c(C(C)=O)c1C	none
COCCCNc1ccnc2c(Cl)cccc12	none (no result: Avidin fluor, RGS16-Gao HTS) | Avidin counter inactive | RGS8-Gao single inactive | RGS7-Gao single inactive | RGS16-Gao conf inactive | RGS4-Gao single inactive | RGS19-Gao conf inactive
O=C(C/C=N\OCc1ccc([N+](=O)[O-])cc1)Nc1ccc(F)cc1F	none
NS(=O)(=O)c1cc(C(=O)OCC(=O)NC2CC2)ccc1Cl	none
O=C(Cc1ccc(Cl)cc1)Oc1cccc2cccnc12	RGS16-Gao HTS 22.4 | RGS4-Gao HTS 78.9 | Avidin counter inactive | RGS8-Gao single inactive | RGS7-Gao single inactive | RGS16-Gao conf inactive | RGS4-Gao single inactive | RGS19-Gao conf inactive
COc1ccc(C(CC(=O)O)NS(=O)(=O)c2ccc(C)cc2)cc1OC (stereo unspecified)	RGS4-Gao reg 21, RGS16-Gao HTS 13, RGS8-Gao 12, RGS7-Gao reg 12 | Avidin counter inactive | RGS8-Gao single inactive | RGS7-Gao single inactive | RGS16-Gao conf inactive | RGS4-Gao single inactive | RGS19-Gao conf inactive
OCCC1CN(Cc2ccc(Oc3ncccn3)cc2)CCN1C1CCCCC1 (stereo unspecified)	Avidin fluor 159, RGS8-Gao 48, RGS7-Gao reg inconclusive (no result: GSH fluor) | RGS4-Gao HTS 147 | Avidin counter inactive | RGS8-Gao single inactive | RGS7-Gao single inactive | RGS16-Gao conf inactive | RGS4-Gao single inactive | RGS19-Gao conf inactive
CC1=CC(C)(C)[N+](C)(C)c2ccccc21	none
CC(C)CC(=O)NC1(C(F)(F)F)C(=O)N(CC(C)C)C2=C1C(=O)CC(C)(C)C2 (stereo unspecified)	RGS4-Gao reg 164.9[activator], RGS8-Gao 154.9[activator], RGS7-Gao reg 169.0[activator] | Avidin counter inactive | RGS8-Gao single inactive | RGS7-Gao single inactive | RGS16-Gao conf inactive | RGS4-Gao single inactive | RGS19-Gao conf inactive
Cc1nnc(N2CCOCC2)c2nn(-c3ccccc3)c(C)c12	RGS8-Gao 147[activator] | RGS4-Gao HTS 149 | Avidin counter inactive | RGS8-Gao single inactive | RGS7-Gao single inactive | RGS16-Gao conf inactive | RGS4-Gao single inactive | RGS19-Gao conf inactive
Cc1cc2cc(CCNC(=O)c3ccc(C)c([N+](=O)[O-])c3)c(=O)[nH]c2cc1C	RGS4-Gao reg 3.7, RGS8-Gao 16, RGS7-Gao reg 7.7 | Avidin counter inactive | RGS8-Gao single inactive | RGS7-Gao single inactive | RGS16-Gao conf inactive | RGS4-Gao single inactive | RGS19-Gao conf inactive
COC(=O)c1ccccc1NC(=O)c1ccc2c(c1)OCCO2	RGS16-Gao HTS 231[activator] | RGS4-Gao HTS 134 | Avidin counter inactive | RGS8-Gao single inactive | RGS7-Gao single inactive | RGS16-Gao conf inactive | RGS4-Gao single inactive | RGS19-Gao conf inactive
CCOc1ccccc1NS(=O)(=O)N(C)C	RGS4-Gao reg 11 | Avidin counter inactive | RGS8-Gao single inactive | RGS7-Gao single inactive | RGS16-Gao conf inactive | RGS4-Gao single inactive | RGS19-Gao conf inactive
CSC(=S)N(C)C1CCS(=O)(=O)C1 (stereo unspecified)	RGS16-Gao HTS 25 | RGS4-Gao HTS 87 | Avidin counter inactive | RGS8-Gao single inactive | RGS7-Gao single inactive | RGS16-Gao conf inactive | RGS4-Gao single inactive | RGS19-Gao conf inactive
COc1nc(-c2ccccc2)cc(-c2ccccc2)n1	Avidin fluor 260, RGS7-Gao reg 207[activator] | RGS4-Gao HTS 133 | Avidin counter inactive | RGS8-Gao single inactive | RGS7-Gao single inactive | RGS16-Gao conf inactive | RGS4-Gao single inactive | RGS19-Gao conf inactive
COC(=O)c1ccccc1NC(=S)N(Cc1ccc2c(c1)OCO2)Cc1cc2cc(C)ccc2[nH]c1=O	RGS16-Gao HTS 264.5[activator] | RGS4-Gao HTS 107.2 | Avidin counter inactive | RGS8-Gao single inactive | RGS7-Gao single inactive | RGS16-Gao conf inactive | RGS4-Gao single inactive | RGS19-Gao conf inactive
CCC(=O)c1ccc(OCC(=O)N2CCc3cc(OC)c(OC)cc3C2)cc1	RGS4-Gao reg -32.8, RGS16-Gao HTS -36.2, RGS8-Gao 9.6, RGS7-Gao reg -11.6 | Avidin counter inactive | RGS8-Gao single inactive | RGS7-Gao single inactive | RGS16-Gao conf inactive | RGS4-Gao single inactive | RGS19-Gao conf inactive
O=C(CCl)NC(=O)NC12CC3CC(CC(C3)C1)C2	Avidin fluor 145, RGS7-Gao reg 189[activator] | RGS4-Gao HTS 130 | Avidin counter inactive | RGS8-Gao single inactive | RGS7-Gao single 63 | RGS16-Gao conf inactive | RGS4-Gao single inactive | RGS19-Gao conf inactive
CCC(OC(=O)C1=Cc2ccccc2OC1)C(=O)NC1CCCC1 (stereo unspecified)	none (no result: RGS4-Gao reg, Avidin fluor, RGS16-Gao HTS, RGS8-Gao, RGS7-Gao reg) | Avidin counter inactive | RGS8-Gao single inactive | RGS7-Gao single inactive | RGS16-Gao conf inactive | RGS4-Gao single inactive | RGS19-Gao conf inactive
CCOc1ccc2sc(NS(=O)(=O)c3ccc(OC)c(OC)c3)nc2c1	none (no result: RGS4-Gao reg, Avidin fluor, RGS16-Gao HTS, RGS8-Gao, RGS7-Gao reg) | Avidin counter inactive | RGS8-Gao single inactive | RGS7-Gao single inactive | RGS16-Gao conf inactive | RGS4-Gao single inactive | RGS19-Gao conf inactive
Cc1noc(C)c1C(=O)NCc1cccs1	none (no result: RGS4-Gao reg, Avidin fluor, RGS16-Gao HTS, RGS8-Gao, RGS7-Gao reg) | Avidin counter inactive | RGS8-Gao single inactive | RGS7-Gao single inactive | RGS16-Gao conf inactive | RGS4-Gao single inactive | RGS19-Gao conf inactive
CCCCc1ccc(NC(=O)CN2NS(=O)(=O)c3ccccc3C2=O)cc1	RGS16-Gao HTS -6.9 | RGS4-Gao HTS 87
